# C diff growth = C. difficile growth inhibition | Clostridium difficile clinical isolate growth, OD600, 24 h; stronger effect = lower value | growth activity, negative = inhibition, % at 16 µg/mL (by protocol) | 86,000 compounds, 0.25% hits | AID 1259249;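 active = mean growth activity at or below -80% and every replicate also at or below -80%; inconclusive = mean at or below -80% but some replicate above -80%; inactive = mean growth activity above -80%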
# Pf Dd2 growth = blocks growth of Plasmodium falciparum Dd2 parasites; AID 1159554; P. falciparum Dd2 growth, SYBR Green, 72 h; stronger effect = lower value; activity change, % at 10 µM; 94,000 compounds, 2.3% hits; in the data active = activity change below about -80%; inconclusive = no clear call, values can overlap the other calls
# T cruzi growth-1 = T. cruzi proliferation inhibition | inhibition, % at 8.34 µM | 77,000 compounds, 5.9% hits | T. cruzi beta-gal in NIH3T3, GalScreen luminescence, 90 h;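 active = mean inhibition above about 93%, with at least 55% of replicates each passing it, limit read from the data, passing the limit was not always enough; inconclusive = only one of those two conditions holds; inactive = neither condition holds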
# T cruzi growth-2 = Trypanosoma cruzi proliferation inhibition. inhibition, % at 8.35 µM. 5,600 compounds, 72% hits. T. cruzi beta-gal in NIH3T3, GalScreen luminescence, 90 h. shares compounds with T cruzi growth-1. AID 651739;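 active = mean replicate inhibition above about 95% and at least 55% of replicates individually reaching it, limit read from the data; inconclusive = only one of the two criteria is met; inactive = neither criterion is met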
# T cruzi growth-3 = inhibitors of T. cruzi proliferation. AID 651740. T. cruzi beta-gal in NIH3T3, GalScreen luminescence, 90 h. 5,600 compounds, 21% hits. inhibition, % at 2.09 µM. shares compounds with T cruzi growth-1;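 active = mean inhibition above about 95%, with at least 55% of replicates also reaching it, limit read from the data; inconclusive = meets just one of the two conditions; inactive = meets neither condition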
# NIH3T3 tox = cytotoxicity in mouse NIH/3T3 fibroblasts; NIH/3T3 viability, CellTiter-Glo ATP luminescence, 90 h; AID 651742; 5,600 compounds, 14% hits; cytotoxicity (signal decrease), % at 8.35 µM; shares compounds with T cruzi growth-1;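 active = mean signal decrease across replicates above about 35% based on untreated-well scatter, with enough replicates individually passing, limit read from the data; inconclusive = no rule stated though some were filed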
# 3T3 cytotox 2 = NIH/3T3 (mouse) viability loss. NIH/3T3 viability, CellTiter-Glo ATP luminescence, 90 h. shares compounds with T cruzi growth-1. 5,600 compounds, 56% hits. inhibition, % at 24.9 µM;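 active = mean loss of cell viability signal at or above a set limit, and enough replicates individually reaching it; inconclusive = meets only the mean limit or only the replicate share; inactive = meets neither condition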
# A number is an active result; - = inactive; ? = inconclusive; . = no result given. An excerpt weighted towards active compounds, which were near 6.7% of everything screened.
SMILES,C diff growth,Pf Dd2 growth,T cruzi growth-1,T cruzi growth-2,T cruzi growth-3,NIH3T3 tox,3T3 cytotox 2
O=C(C[C@H]1CC[C@@H]2[C@H](COC[C@@H](O)CN2CCC(F)(F)F)O1)N1CCC(Cc2ccccc2)CC1,-,-,?,-,-,-,-
CC(C)NC(=O)N1CCCCN2[C@H](CO)[C@@H](c3ccc(C#Cc4ccccc4)cc3)[C@@H]2C1,-,-,101.0,107.4,-,-,104.8
CC(C)C#Cc1ccc2c(c1)O[C@H](CN(C)CC1CCOCC1)[C@@H](C)CN([C@@H](C)CO)S2(=O)=O,-,-,102,98,-,-,105
C[C@H](CO)N1C[C@H](C)[C@@H](CN(C)C(=O)Nc2ccc(C(F)(F)F)cc2)OCCCC[C@H](C)Oc2ccc(NS(=O)(=O)c3ccc(F)cc3)cc2C1=O,-,-,-,.,.,.,.
C[C@@H]1CCCCO[C@@H](CN(C)C(=O)Nc2ccc3c(c2)OCO3)[C@H](C)CN([C@H](C)CO)C(=O)c2cc(NC(=O)NC3CCCCC3)ccc2O1,-,-,?,108.1,-,-,-
N#C[C@H]1[C@H](c2ccc(C#CC3(O)CCCC3)cc2)[C@H](CO)N1C(=O)C1CCC1,-,-,100.3,106.8,-,-,64.1
COc1ccc(NC(=O)N(C)C[C@@H]2OCCCC[C@H](C)Oc3ccc(N(C)C)cc3C(=O)N([C@H](C)CO)C[C@H]2C)cc1,-,-,-,.,.,.,.
C[C@@H]1CN([C@@H](C)CO)C(=O)c2cc(Br)cnc2O[C@@H]1CN(C)C(=O)Nc1ccccc1,-,-,-,.,.,.,.
C[C@H](CO)N1C[C@H](C)[C@H](CN(C)C(=O)C2CC2)Oc2ncc(-c3ccccc3F)cc2C1=O,.,-,-,.,.,.,.
C[C@H](CO)N1C[C@H](C)[C@H](CN(C)C(=O)Nc2ccc(C(F)(F)F)cc2)OCCCC[C@H](C)Oc2ccc(NC(=O)Nc3ccc4c(c3)OCO4)cc2C1=O,-,-,111,100,109,-,-
COc1ccc(NC(=O)Nc2ccc3c(c2)CC(=O)N([C@@H](C)CO)C[C@H](C)[C@@H](CN(C)S(=O)(=O)c2ccc(OC)cc2)O3)cc1,-,-,-,.,.,.,.
O=C([C@@H]1[C@@H](CO)[C@@H]2Cn3c(ccc(C4=CCCCC4)c3=O)[C@@H]2N1Cc1nccs1)N1CCOCC1,-,-,-,.,.,.,.
C[C@@H]1CN([C@H](C)CO)S(=O)(=O)c2ccc(C#CC3CC3)cc2O[C@@H]1CN(C)Cc1ccccc1,-,-,-,.,.,.,.
C[C@H](CO)N1C[C@H](C)[C@H](CN(C)C(=O)Nc2ccccc2)Oc2ccc(NC(=O)Nc3ccc(F)cc3)cc2CC1=O,-,-,.,.,.,.,.
C/C=C/c1ccc([C@H]2[C@@H](CNC(=O)c3ccncc3)N(C(=O)CC)[C@H]2CO)cc1,-,-,-,.,.,.,.
O=C(C1CCC1)N1C[C@@H]2[C@H](c3ccccc31)[C@H](CO)N2C(=O)Nc1cccc(F)c1,-,-,-,.,.,.,.
C[C@@H]1CN([C@@H](C)CO)C(=O)c2cccc(NC(=O)c3cnccn3)c2O[C@@H]1CN(C)Cc1ccc2c(c1)OCO2,-,-,97,-,-,-,50
Cc1ccccc1-c1ccc([C@H]2[C@H]3CN(C(=O)Nc4ccc(F)cc4)CCCCN3[C@H]2CO)cc1,-,-,100.7,111.2,-,-,75.6
C[C@H](CO)N1C[C@H](C)[C@@H](CN(C)Cc2ccncc2)OCCCC[C@H](C)Oc2ccc(NC(=O)Nc3ccccc3)cc2C1=O,-,-,-,.,.,.,.
CN(C)C(=O)c1ccc(-c2ccc([C@@H]3[C@H]4CN(C(=O)C5CCC5)CCCCN4[C@H]3CO)cc2)cc1,-,-,101.4,95.4,-,-,37.6
CC(C)NC(=O)N1[C@@H](C#N)[C@H](c2ccc(C#CC3CCCC3)cc2)[C@@H]1CO,-,-,99.6,105.5,-,-,51.8
CCC(=O)N1CCCCN2[C@H](CO)[C@@H](c3ccc(/C=C/c4ccccc4)cc3)[C@H]2C1,-,-,-,.,.,.,.
COc1ccc(C#Cc2ccc3c(c2)O[C@H](CN(C)C)[C@@H](C)CN([C@@H](C)CO)S3(=O)=O)cc1,-,-,?,109.0,-,-,102.8
C[C@@H]1CN([C@H](C)CO)C(=O)c2cc(C#Cc3cccc(F)c3)cnc2O[C@H]1CN(C)C(=O)c1ccccc1F,-,-84.6,104.0,105.8,-,42.6,?
COCC(=O)Nc1ccc2c(c1)C(=O)N(C)[C@H]1CC[C@H](CC(=O)NCc3ccccc3F)O[C@H]1CO2,-,-,-,.,.,.,.
SMILES,C diff growth,Pf Dd2 growth,T cruzi growth-1,T cruzi growth-2,T cruzi growth-3,NIH3T3 tox,3T3 cytotox 2
O=C(C1CCOCC1)N1CC(=O)N2[C@H](CO)[C@@H](c3ccc(-c4cccnc4)cc3)[C@@H]2C1,-,-,.,.,.,.,.
O=C(C[C@H]1CC[C@H]2[C@@H](COC[C@@H](O)CN2C(=O)c2cccnc2)O1)Nc1ccc(-c2ccccc2)cc1,-,-,-,.,.,.,.
CCCNC(=O)[C@H]1[C@H](CO)[C@H]2Cn3c(ccc(-c4cncnc4)c3=O)[C@H]2N1C(=O)c1ccccc1F,-,-,-,.,.,.,.
COc1ccc(CN(C)C[C@H]2Oc3ccc(NS(=O)(=O)c4ccc(F)cc4)cc3C(=O)N([C@@H](C)CO)C[C@H]2C)cc1,-,-,-,.,.,.,.
Cc1noc(C)c1NC(=O)Nc1ccc2c(c1)C(=O)N([C@@H](C)CO)C[C@H](C)[C@@H](CN(C)Cc1ccc3c(c1)OCO3)O2,-,-,-,.,.,.,.
CCC(=O)N1CCCCN2[C@@H](CO)[C@H](c3ccc(/C=C/c4ccccc4)cc3)[C@@H]2C1,-,-,116,106,-,43,105
O=C(Cc1ccccc1)N1C[C@@H]2[C@H](c3ccccc31)[C@@H](CO)N2C(=O)C1CCCCC1,-,-,-,.,.,.,.
COc1ccc(C#Cc2ccc([C@@H]3[C@@H](CO)N4CCCCN(S(=O)(=O)c5ccccc5)C[C@@H]34)cc2)cc1,-,-,-,.,.,.,.
C[C@H](CO)N1C[C@H](C)[C@@H](CN(C)Cc2ccc(C(=O)Nc3ccccc3N)cc2)Oc2ccc(NS(=O)(=O)c3ccc(F)cc3)cc2CC1=O,-,?,-,.,.,.,.
Cc1noc(C)c1NC(=O)N(C)C[C@@H]1Oc2ccc(NS(=O)(=O)c3ccccc3)cc2C(=O)N([C@@H](C)CO)C[C@H]1C,-,-,-,.,.,.,.
CN1[C@@H]2c3ccc(-c4ccc(F)cc4)c(=O)n3C[C@@H]2[C@@H](CO)[C@@H]1C(=O)NCCN1CCCCC1,-,-,-,.,.,.,.
CC(C)C#Cc1ccc2c(c1)O[C@@H](CN(C)CC1CCOCC1)[C@@H](C)CN([C@H](C)CO)S2(=O)=O,-,-,-,.,.,.,.
CCS(=O)(=O)N1CCCCN2[C@H](CO)[C@H](c3ccc(-c4cccc(C#N)c4)cc3)[C@@H]2C1,-,-,-,.,.,.,.
